# Rows were chosen to be rich in hits. Some 7% of all compounds tested hit in one or more screens of this group.
# PI5P4K alpha inh = inhibitors of human PI5P4K alpha; P48426; PI5P4Kalpha enzyme, ADP-Glo luminescence, 60 min; active compounds read low; max response, %; 1.2% of 330,000 active; active = max response of -50% or lower; inconclusive = between -30% and -50%; inactive = -30% or higher; also: value at the top dose of about 77 µM; % is scaled to controls: 0 for no effect and ±100 for the full control effect
#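 Human PI5P4Kalpha with substrate in 0.038 M HEPES pH 7.4, 0.28 mM EGTA, 0.1% CHAPS, 5% DMSO; reaction started with 5 microM ATP (final), 60 min at room temperature. ADP formed read by ADP-Glo luminescence.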
# PLK1 PBD block = inhibitors of human PLK1 polo-box domain binding; P53350; 2.8% of 360,000 active; Plk1 PBD binding of FITC phosphopeptide, fluorescence polarization; Potency, µM, for inactives: max response, negative = inhibition, usual class: inhibitors; also: potency is read from the fitted curve at half-maximal effect; series mostly up to about 57 µM; % is scaled to controls: 0 for no effect and ±100 for the full control effect; nearly all actives have a fitted effect of over 65% in size
# JMJD2A Tudor inh = blocks the human JMJD2A Tudor domain. O75164. AlphaScreen JMJD2A-Tudor / H3K4me3 peptide binding. Potency, µM (titrated, usually from 114 µM), for the others: top-dose activity change, negative = inhibition, usual class: inhibitors. 4.4% of 390,000 active; also: potency is read from the fitted curve at half-maximal effect; % is scaled to controls: 0 for no effect and ±100 for the full control effect; nearly all actives have a fitted effect of over 50% in size
# Target sequence (O75164 whole entry, looked up, the tested form may be a part): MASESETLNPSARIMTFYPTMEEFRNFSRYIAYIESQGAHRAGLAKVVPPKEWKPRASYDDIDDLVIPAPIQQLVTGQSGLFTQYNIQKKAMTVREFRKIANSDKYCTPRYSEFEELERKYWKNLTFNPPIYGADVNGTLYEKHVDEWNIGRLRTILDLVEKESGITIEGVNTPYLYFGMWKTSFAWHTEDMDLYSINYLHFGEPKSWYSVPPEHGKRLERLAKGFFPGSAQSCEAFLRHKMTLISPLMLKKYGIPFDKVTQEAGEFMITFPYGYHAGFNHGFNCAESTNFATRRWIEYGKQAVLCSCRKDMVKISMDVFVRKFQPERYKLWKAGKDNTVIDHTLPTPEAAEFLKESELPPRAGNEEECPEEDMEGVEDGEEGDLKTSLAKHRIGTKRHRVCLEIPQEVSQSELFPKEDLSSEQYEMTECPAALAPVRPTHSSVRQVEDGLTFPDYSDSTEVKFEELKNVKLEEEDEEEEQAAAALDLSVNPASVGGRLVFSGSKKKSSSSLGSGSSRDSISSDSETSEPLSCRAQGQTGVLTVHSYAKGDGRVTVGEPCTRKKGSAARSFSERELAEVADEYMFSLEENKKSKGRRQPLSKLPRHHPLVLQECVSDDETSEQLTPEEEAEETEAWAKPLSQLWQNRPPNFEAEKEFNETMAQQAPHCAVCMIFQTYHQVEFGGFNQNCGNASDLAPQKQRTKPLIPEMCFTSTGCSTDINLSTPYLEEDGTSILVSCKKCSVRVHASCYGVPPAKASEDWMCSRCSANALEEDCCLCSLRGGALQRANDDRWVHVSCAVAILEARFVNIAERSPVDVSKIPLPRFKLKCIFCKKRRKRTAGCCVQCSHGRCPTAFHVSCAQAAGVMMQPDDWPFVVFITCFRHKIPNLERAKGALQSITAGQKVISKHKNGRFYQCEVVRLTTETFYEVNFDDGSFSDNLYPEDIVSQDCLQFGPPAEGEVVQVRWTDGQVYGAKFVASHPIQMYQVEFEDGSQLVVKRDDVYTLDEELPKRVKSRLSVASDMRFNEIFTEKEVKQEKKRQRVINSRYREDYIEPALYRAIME
# BAZ2B inh = inhibitors of human BAZ2B bromodomain; Potency, µM (series often up to 114 µM), for the others: at the top dose activity change, negative = inhibition, usual class: inhibitors; AlphaScreen BAZ2B-H3K14Ac peptide displacement; 4.4% of 360,000 active; also: potency is read from the fitted curve at half-maximal effect; % is scaled to controls: 0 for no effect and ±100 for the full control effect; nearly all actives have a fitted effect of over 60% in size
#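 In this displacement format the biotinylated H3(5-23) peptide acetylated at Lys14 serves as ligand at 50 nM, with BAZ2B at 50 nM in PBS pH 7.4 containing 0.01% Tween-20. Donor and acceptor beads are 10 ug/mL final.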
# HP1b binding inh = HP1-beta chromodomain-methylated histone interaction inhibition; P83916; AlphaScreen HP1-beta / biotin-H3K9me3 peptide binding; Potency, µM (series often up to 114 µM), for the others: at the highest dose activity change, negative = inhibition, actives largely listed as inhibitors; 0.56% of 390,000 active; also: potency is read from the fitted curve at half-maximal effect; nearly all actives have a fitted effect of over 70% in size
#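 Compound inhibition of the preformed complex between 50 nM HP1-beta and 50 nM biotinylated H3K9me3 peptide was read by AlphaScreen. Buffer was PBS pH 7.4 with 0.01% Tween-20. Incubations ran 30 min at room temperature, with 10 ug/mL donor/acceptor beads.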
# GCN5L2 inh = blocks human GCN5L2 histone acetyltransferase; Q92830; GCN5L2 HAT assay, ThioGlo1 CoA-SH fluorescence; Potency, µM (top dose mostly 58.9 µM), for inactives: top-dose activity change, negative = inhibition, usual class: inhibitors; 0.21% of 390,000 active; AID 504327; also: potency is read from the fitted curve at half-maximal effect; % is scaled to controls: 0 for no effect and ±100 for the full control effect
#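 GCN5L2 (20 nM) in 50mM HEPES pH 7.5, 0.1mM EDTA, 0.01% Tween-20 preincubated 15 min with compounds at room temperature. Reaction started with H3(1-25) 75uM, acetyl-CoA 70uM, ThioGlo1 50uM; CoA-thiol fluorescence (Ex340/Em540) read at 0 and 20 min.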
# Active calls of the source: *; ? = inconclusive; . = not tested or not shown; [ ] = dose if it differs, or a comment. Unless noted, calls follow the shape of the dose curve; as a rule, active = well fitted curve in the direction sought with a large enough effect; inconclusive = small, poorly fitted or top-dose-only effect, or another doubt; inactive = no such curve, though single readings can be large; an effect the other way counts as inactive or inconclusive.
SMILES,PI5P4K alpha inh,PLK1 PBD block,JMJD2A Tudor inh,BAZ2B inh,HP1b binding inh,GCN5L2 inh
COC(=O)C1=C(C)OC(N)=C(C#N)C1c1ccccc1F (centres undefined),.,-3.1%,-10.4%,-2.4%,14.3%,-0.2%
CC(C)n1nnnc1C1c2ccccc2C(=O)N1CCCn1ccnc1 (centres undefined),3.0,-2.2%,.,.,.,.
Cc1ccc(-n2c(Cn3nc(C(F)F)cc3C(F)F)n[nH]c2=S)cc1,.,-5.7%,79.4µM*,3.0%,5.5%,-3.5%
O=C(CCc1nnc2ccc(N3CCC4(CC3)OCCO4)nn12)N1CCCCC1,-0.1,-8.7%,-0.8%,-9.4%[57.1 µM],41.6%,-4.8%
COCCn1nnnc1CN1CCN(C(=O)c2ccco2)CC1,-5.9,3.3%,-7.0%,0.9%,1.0%,0.5%
O=C(NCCS(=O)(=O)N1CCN(c2ccccc2F)CC1)C1CC(=O)N(c2ccccc2)C1 (centres undefined),3.4,-3.7%,-7.6%,-1.0%,13.1%[57 µM],-4.2%
O=C(O)c1cccc(Sc2ccc(Br)cc2C(=O)O)c1,-4.1,-12.4%,-16.4%,-10.0%,29.3%,-0.7%
Cc1nn(C)c(C(=O)N/N=C/c2ccccc2)c1[N+](=O)[O-],-7.0,-1.6%,-13.6%,1.6%,17.3%,-0.2%
Cc1cc(N/N=C/c2ccco2)c2ccccc2n1,-26.8,23.8µM*,?,-11.3%,5.9%,-4.9%
Cc1ccc(S(=O)(=O)Nc2cc3c(cc2NCc2ccccc2)n(C)c(=O)n3C)c(C)c1,.,.,?,50.1µM*,-15.5%,-12.5%
COc1cc(/C=C2/SC(=O)NC2=O)ccc1Oc1ccc([N+](=O)[O-])cc1[N+](=O)[O-],-17.6,?,-17.6%[11.4 µM],?,-7.5%,-2.5%
Cc1cc(Cl)cc(C)c1OCCCCCn1ccnc1,8.8,3.2%,?,31.6µM*,20.2%,-3.2%
Cc1cccc(NC(=O)C2CCN(c3ncnc4c3nc3n4CCCCC3)CC2)n1,-0.2,26.7µM*,?,-8.7%,15.0%,-6.1%
O=C(NCc1ccccc1)c1cc(C2COCCN2C(=O)c2ccccc2)on1 (centres undefined),4.5,8.5%,.,.,.,.
COc1cc(/C=C2\N=C(c3ccccc3)NNC2=O)cc(OC)c1OC,-1.9,-3.2%,-17.2%,-21.1%,28.2%,-8.5%
CCN(CC)C(=S)SCC(=O)c1ccccc1,.,-7.8%,20.3%,26.5%[57.1 µM],57.7%,-14.1%
S=C(Nc1ccccc1)Nc1nc2ccccc2n1CCOc1ccc(Cl)cc1,-1.9,-14.5%,?,7.08µM*,?,-11.4%
Cc1ccc(NCC(=O)N=Nc2c(O)n(C)c3ccccc23)cc1,-0.7,-14.3%,-24.8%,17.8µM*,4.0%,-4.8%
O=c1[nH]c(/C=C\c2cccc(O)c2)nc(O)c1[N+](=O)[O-],-81.4*,3.7%,-2.0%,4.9%,34.9%,-8.3%
O=C(O)CCn1cc(/C=C\C(=O)c2ccc(Cl)cc2)c(-c2cccc(Br)c2)n1,-14.8,23.8µM*,-26.7%,?,-6.0%,32.7%
CCOC(=O)c1cc(-c2ccc(OC)cc2)n(CCC(=O)NCCc2ccccc2)c1C,.,.,?,-32.2%,-9.9%,-1.8%
C(=NN=C1c2ccccc2-c2ccccc21)c1c[nH]c2ccccc12,68.7,4.5%,22.4µM*,.,?,.
Cn1cnc2nc[nH]c2c1=S,-3.6,0.8%,3.55µM*,.,12.0%,.
CCCNc1ccc(S(=O)(=O)N(CC)CC)cn1,-4.4,5.5%,7.3%,-1.2%,47.1%,-0.8%
O=C(O)c1ncn(Cc2ccc(Br)cc2)c1C(=O)O,-20.4,0.8%,-99.3%,31.6µM*,47.2%,-2.6%
SMILES,PI5P4K alpha inh,PLK1 PBD block,JMJD2A Tudor inh,BAZ2B inh,HP1b binding inh,GCN5L2 inh
CCOC(=O)CCCCC(=O)c1[nH]c(=O)[nH]c1CSc1nc(C)cc(C)n1,-10.6,-3.2%,-28.6%,?,26.6%,3.8%
Cc1c(C(=O)NCc2n[nH]c(=S)n2-c2ccc(F)cc2)cccc1[N+](=O)[O-],-0.9,-1.2%,39.8µM*,2.9%,52.1%,-1.7%
COc1ccc(CNC(=O)CC(C)S(=O)(=O)c2ccc3c(c2)NC(=O)CO3)cc1 (centres undefined),0.5,23.8µM*,-15.8%,-19.5%,52.9%,-0.3%
Cc1cc(NC(=O)CSc2nc(N)c(NC(=O)c3ccccc3)c(=O)[nH]2)no1,-7.9,-15.0%,-9.1%,-8.6%,2.3%,-2.5%
Cc1n[nH]c(=S)n1/N=C/c1ccc(OCc2ccc(Cl)cc2Cl)cc1,-3.2,-0.6%,-6.2%,4.4%,50.3%,-1.3%
COc1ccc(Nc2c(-c3ccc(OC)cc3)nc3cnccn23)cc1,-0.3,-5.7%,?,?,-10.1%,-2.7%
N#Cc1c(NC(=O)C2CC(c3ccccc3O)=NO2)sc2c1CCC2 (centres undefined),9.3,18.9µM*,-17.9%,-6.0%,-18.9%,-6.4%
NC(=O)CC(O)c1cccc(Cl)c1 (centres undefined),4.9,26.7µM*,-9.2%[11.4 µM],-1.9%,-11.9%,-1.6%
Cc1ccc(CN2CCN(c3ncccn3)CC2)o1,.,-11.5%,-20.5%,0.3%,12.9%,0.3%[0.501 µM]
O=C(Nc1cc(S(=O)(=O)N2CCOCC2)ccc1OCC(F)(F)F)C1=COCCO1,6.9,0.2%,-7.6%,10.0%,37.4%,2.1%
CCOc1ccc(NC2c3ccccc3C(=O)N2Cc2ccc3c(c2)OCO3)cc1 (centres undefined),2.2,-14.9%,44.7µM*,15.8µM*,?,-7.7%
Cc1cccc(N2CCN(C(=O)c3cccc(N4CCCC4=O)c3)C(C)C2)c1 (centres undefined),5.7,-0.2%,?,-16.6%,-21.9%,-2.4%
O=C(NC(=S)Nc1ccc(N2CCCCC2)cc1)c1cccs1,.,-14.5%,35.5µM*,14.1µM*,39.8µM*,-29.5%
CC(C)CC(C(=O)Nc1oc(-c2ccco2)c(-c2ccco2)c1C#N)N1C(=O)c2ccccc2C1=O (centres undefined),-23.0,-28.8%,?,31.6µM*,-24.9%,-20.5%
Cc1nn(C(=O)CCCn2cc([N+](=O)[O-])cn2)c(C)c1Cl,?,21.2µM*,20µM*,6.0%,2.2%,-5.9%
COC(=O)c1ccccc1Nc1cc(C)nc2nc(C)nn12,-5.7,21.2µM*,?,-2.2%,6.1%,-1.9%
CC1=[N+](C)c2ccc3ccccc3c2C1(C)C,-5.5,-29.0%,?,50.1µM*,-5.0%,1.4%
O=C(CSc1ncc2c(n1)-c1ccccc1N(Cc1ccc(F)cc1)S2(=O)=O)NCCc1ccccc1,.,.,0.3%,0.3%,23.9%,-23.4%
COc1cc(NC(=O)NCC2CCN(Cc3ccccc3F)CC2)cc(OC)c1,5.0,-1.1%,-16.1%,2.3%,24.2%,?
Cc1ccc(C)c(NC(=O)CN2C(=O)CCc3ccccc32)c1,.,.,?,79.4µM*,-6.8%,?
